Screening data: PubChem, several laboratories
The list is not random: actives were taken first. Their share in the collection is about 0.77%.
Mtb bLac sens – beta-lactam sensitization of Mtb H37Rv, H37Rv; M. tuberculosis H37Rv growth with meropenem, percent inhibition; inhibition, % at 25 µM; hit rate 0.27% among 330,000;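 further: growth measured after seven days incubation then overnight dye step; 0% = bacteria only wells and 100% = bacteria with antibiotic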
Rv3671c protease – Rv3671c serine protease inhibitors, primary screen, biochemical, fluorescence polarization, M. tuberculosis H37Rv. P9WHR9. inhibition, % at 5.96 µM. hit rate 0.048% among 320,000. AID 2606, 2010; in the data active means inhibition above about 38%;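 further: extracellular domain of Rv3671c used as enzyme; 0% = enzyme with DMSO and 100% = no enzyme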
UGM FP inh – M. tuberculosis UGM enzyme inhibitors, primary screen, biochemical, fluorescence polarization, single point; purified UGM, fluorescence polarization probe displacement; inhibition, % at 10 µM; hit rate 0.06% among 320,000; in the data active means inhibition above about 10%, passing the limit was not always enough; inconclusive means no clear call, values can overlap the other calls
Mtb hypoxia inh – PubChem AID 1159583; fluorescence inhibition, % (test concentration not listed); hit rate 0.1% among 300,000; M. tuberculosis hypoxia-regulated fluorescent reporter, fluorescence; in the data active means fluorescence inhibition mostly above about 23%, no sharp cut-off; inactive means mostly below about 17%
RecA splice inh – Mtb RecA intein splicing inhibitors, primary screen, biochemical, fluorescence, HTS | hit rate 0.75% among 290,000 | cell-free RecA intein splicing | inhibition, % (test concentration not listed) | Protein RecA (Mycobacterium tuberculosis (strain ATCC 25618 / H37Rv)), P9WHJ3; in the data active means inhibition above about 30%; inconclusive means no clear call, values can overlap the other calls;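 further: 0% = vehicle wells and 100% = reference inhibitor control wells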
GFP chromophore – counter-screen: blocks GFP chromophore formation, dose response, counter-screen, biochemical, fluorescence, homogeneous. shares compounds with RecA splice inh. hit rate 83% among 2,100. EC50, µM. cell-free GFP chromophore formation
Numbers without * were called inactive. Unless noted, how the calls were made is not given here.

`CC(C(=O)CC(=O)OC(C)(C)C)C(O)c1c(F)cccc1Cl` (configuration not stated) gave Mtb hypoxia inh 5.
For COc1ccc(N2C(=O)C(Cl)=C(N3CCCC(C)C3)C2=O)cc1 (configuration not stated) the results were Mtb bLac sens 21, Rv3671c protease 5, UGM FP inh 2, Mtb hypoxia inh 19 and RecA splice inh 12.
Screening O=C(O)c1ccccc1C(=O)Nc1ccccc1 returned Mtb bLac sens 11, Rv3671c protease 1, UGM FP inh -5, Mtb hypoxia inh -2 and RecA splice inh 0.
`O=c1oc(-c2ccc(F)cc2)nc2ccsc12` gave Mtb bLac sens 84, Rv3671c protease -19, UGM FP inh -2, Mtb hypoxia inh 13 and RecA splice inh 26.
Cc1ccccc1C(=O)OC1C(Cc2ccccc2)NS(=O)(=O)C2CC3C=C[C@]12O3 (some centres not stated) was read as Mtb hypoxia inh -2.
COc1ccccc1Oc1c(C)oc2cc(OC(=O)c3ccco3)ccc2c1=O was read as Mtb bLac sens -2, Rv3671c protease -4, UGM FP inh 2 and Mtb hypoxia inh 7.
Screening Cc1nn(-c2cccc(Cl)c2)c2c1C(c1cccnc1)C(C#N)=C(N)O2 (configuration not stated) returned Mtb bLac sens 5, Rv3671c protease -158, UGM FP inh 1, Mtb hypoxia inh -1, RecA splice inh 35* and GFP chromophore 21*.
Screening CN(CC(=O)Nc1ccc(F)cc1)C(=O)COC(=O)Cc1cccs1 returned Mtb bLac sens -9, Rv3671c protease -8, UGM FP inh 2, Mtb hypoxia inh -8 and RecA splice inh -3.
Screening O=C1C=Cc2ccccc2C1=O returned Mtb bLac sens 7, Rv3671c protease 2, UGM FP inh 2, RecA splice inh 39* and GFP chromophore 9.1*.
`COCCNC(=O)[C@@]1(Cc2ccccc2)C=CC(C)N1C(C)=O` (some centres not stated) gave Mtb hypoxia inh 21.
Screening CCOC(=O)C1=C(O)c2ccccc2C(=O)/C1=C\c1ccc(CC)cc1 returned Mtb bLac sens 7, Rv3671c protease -76, UGM FP inh 0, Mtb hypoxia inh 6, RecA splice inh 49* and GFP chromophore 5.1*.
Screening CC1=NNC(=O)C1Cc1ccccc1C (configuration not stated) returned Mtb bLac sens -3, Rv3671c protease -2, UGM FP inh 1, Mtb hypoxia inh 10, RecA splice inh 95* and GFP chromophore 0.74*.
For O=C1C(Cl)=C(N2CCOCC2)C(=O)N1c1cccc(C(F)(F)F)c1 the results were Mtb bLac sens 18, Rv3671c protease -4, UGM FP inh 4, Mtb hypoxia inh 4, RecA splice inh 90* and GFP chromophore 2.6*.
Screening Cc1[nH][nH]c(=O)c1C(c1c(C)[nH][nH]c1=O)c1cn(Cc2ccccc2Cl)c2ccccc12 returned Mtb hypoxia inh 4, RecA splice inh 99* and GFP chromophore 0.51*.
COc1ccc(-c2noc(-c3ccccc3C(=O)N3CCOCC3)n2)cc1 was read as Mtb bLac sens -15, Rv3671c protease 5, UGM FP inh 0, Mtb hypoxia inh 2 and RecA splice inh 1.
`CC(C)(C)OC(=O)NN=Cc1ccc(OC(=O)c2cccs2)cc1` gave Mtb hypoxia inh 0.
`Cc1onc(-c2ccccc2)c1C(=O)n1nnc2ccccc21` gave Mtb bLac sens 1, Rv3671c protease 2, UGM FP inh -1, Mtb hypoxia inh 2, RecA splice inh 31* and GFP chromophore 35*.
`O=C(CCS(=O)NCc1ccccc1)NCc1ccccc1` (configuration not stated) gave Mtb bLac sens -8, Rv3671c protease 13, UGM FP inh 1, RecA splice inh 59* and GFP chromophore >38.
COC(=O)C1C(c2cccc(C(F)(F)F)c2)NC(=O)N(Cc2ccccc2)C1C (configuration not stated) was read as Mtb hypoxia inh 15.
COC(=O)c1ccc(-c2ccc(C(c3c(C)[nH][nH]c3=O)c3c(C)[nH][nH]c3=O)o2)cc1 was read as Mtb bLac sens 5, Rv3671c protease -18, UGM FP inh -2, Mtb hypoxia inh 2, RecA splice inh 95* and GFP chromophore 0.65*.
CC(=O)c1ccc(NC=CC(=O)c2ccc(C)cc2)cc1 was read as Mtb hypoxia inh -1.
For COC1(OC)C(/C=C\c2ccc(C)cc2)C(C#N)(C#N)C1(OC)OC (configuration not stated) the results were Mtb hypoxia inh -3.
`Cc1ccc(SCc2[nH]nc3c2C2(C(=O)Nc4ccc([N+](=O)[O-])cc42)C(C#N)=C(N)O3)cc1` (configuration not stated) gave Mtb bLac sens 22, Rv3671c protease -3, UGM FP inh 0, Mtb hypoxia inh -4 and RecA splice inh 12.
CCOC(=O)CC1c2ccc(C(F)(F)F)cc2S(=O)(=O)N1C(C)(C)C (configuration not stated) was read as Mtb hypoxia inh -8.
For COc1cc(/C=C2/C(=O)N(c3ccc(C)c(C)c3)N=C2C)cc([N+](=O)[O-])c1O the results were Mtb bLac sens 8, Rv3671c protease -3, UGM FP inh 2, Mtb hypoxia inh -3, RecA splice inh 42* and GFP chromophore 21*.
Screening O=[N+]([O-])c1ccc(Oc2cccc(Br)c2)c2ccncc12 returned Mtb bLac sens 87, Rv3671c protease 1, UGM FP inh 1, RecA splice inh 53* and GFP chromophore 17*.
CCn1c(SCC(=O)Nc2nc(-c3ccc(C)cc3)cs2)nnc1-c1ccccc1O was read as Mtb bLac sens -2, Rv3671c protease -53, UGM FP inh 0, RecA splice inh 38* and GFP chromophore >38.
Screening NC(=O)C1CC2(CC(c3cccc(NC(=O)C4CCC(=O)N4)c3)=NO2)CN1C(=O)c1cc([N+](=O)[O-])cc([N+](=O)[O-])c1 (configuration not stated) returned Mtb hypoxia inh 5.
`COc1cc(C(c2c(C)[nH][nH]c2=O)c2c(C)[nH][nH]c2=O)ccc1OC(=O)c1cccc([N+](=O)[O-])c1` gave Mtb bLac sens 3, Rv3671c protease -7, UGM FP inh -2 and Mtb hypoxia inh 0.
Screening O=C(O)c1ccc(NC2=C(N3CCOCC3)C(=O)c3ccccc3C2=O)cc1 returned Mtb bLac sens 9, Rv3671c protease -105, UGM FP inh 1, Mtb hypoxia inh -4 and RecA splice inh 4.
